Source: PubChem BioAssay (Tox21)
Records with an inconclusive call do not appear. Entries that show only a call come without a potency. Activity calls are given as the source filed them. Unless noted, calls come from the whole dose curve.

What was measured:
[1] = Nuclear factor erythroid 2-related factor 2/antioxidant responsive element (Nrf2/ARE) small molecule agonists: qHTS cell viability counter screen in human keratinocytes (AID 1919968; active = well fitted curve in the direction sought with a large enough effect in the repeat runs; an effect the other way counts as inactive or inconclusive; note: nearly all actives have a fitted effect of over 55% in size; note: potency is the fitted concentration of half-maximal effect)
Summary of the method: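 Parallel cytotoxicity read: KeratinoSens HaCaT cells, compound treatment 23 h, viability by CellTiter-Fluor fluorescence 1 h post-reagent.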

[2] = Nuclear factor erythroid 2-related factor 2/antioxidant responsive element (Nrf2/ARE) small molecule agonists: luciferase reporter gene qHTS assay in human keratinocytes (AID 1919969); note: nearly all actives have a fitted effect of over 35% in size; note: potency is the fitted concentration of half-maximal effect
[3] = molecular target: Gonadotropin-releasing hormone receptor (Homo sapiens) (UniProt P30968); experiment: Human gonadotropin-releasing hormone receptor (GnRHR) small molecule agonists, calcium flux assay in GnRHR-HEK293 cells (AID 1920063); note: nearly all actives have a fitted effect of over 35% in size; note: potency is the fitted concentration of half-maximal effect
Chain of Gonadotropin-releasing hormone receptor (Homo sapiens) (P30968 whole entry, looked up): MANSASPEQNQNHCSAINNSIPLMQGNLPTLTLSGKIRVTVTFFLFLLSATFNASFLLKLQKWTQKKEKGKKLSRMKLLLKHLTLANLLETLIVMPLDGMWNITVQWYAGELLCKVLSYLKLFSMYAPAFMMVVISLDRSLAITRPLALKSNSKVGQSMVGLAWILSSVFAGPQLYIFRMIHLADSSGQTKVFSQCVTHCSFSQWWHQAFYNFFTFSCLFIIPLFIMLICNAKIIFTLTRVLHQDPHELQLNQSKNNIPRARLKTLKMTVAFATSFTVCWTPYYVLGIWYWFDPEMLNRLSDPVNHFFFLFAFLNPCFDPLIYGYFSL
Summary of the method: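 Calcium flux, agonist mode, human GnRHR stably integrated in HEK293; dye 1 h at 37 C before compound; Ex/Em=480/540 kinetic read, 3 min; 15 concentrations, triplicate.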

[4] = molecular target: KiSS-1 receptor (Homo sapiens) (UniProt Q969F8); experiment: Human kisspeptin (KISS1R) small molecule agonists, calcium flux assay in KISS1R-HEK293 cells (AID 1920064; active = well fitted curve in the direction sought with a large enough effect in the repeat runs; an effect the other way counts as inactive or inconclusive; note: potency is the fitted concentration of half-maximal effect)
Chain of KiSS-1 receptor (Homo sapiens) (Q969F8 whole entry, looked up): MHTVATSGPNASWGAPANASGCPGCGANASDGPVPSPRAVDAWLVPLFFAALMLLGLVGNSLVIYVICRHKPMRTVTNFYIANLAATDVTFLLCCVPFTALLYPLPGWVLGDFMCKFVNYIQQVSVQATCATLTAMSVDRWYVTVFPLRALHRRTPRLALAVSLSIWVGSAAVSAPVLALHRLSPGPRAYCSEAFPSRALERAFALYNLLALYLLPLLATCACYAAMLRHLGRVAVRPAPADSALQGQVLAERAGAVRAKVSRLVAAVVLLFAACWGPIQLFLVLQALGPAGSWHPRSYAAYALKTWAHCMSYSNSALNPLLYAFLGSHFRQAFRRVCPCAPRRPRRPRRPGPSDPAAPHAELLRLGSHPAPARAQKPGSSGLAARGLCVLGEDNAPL
Summary of the method: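 Triplicate 15-concentration series were applied to dye-loaded human KISS1R HEK293 cells, and agonist-evoked calcium fluorescence was captured for 3 min.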

[5] = G protein-coupled receptor (GPCR) small molecule agonists, calcium flux assay: HEK293 wild type cell line counter screen (AID 1920065)
Summary of the method: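 Non-specific calcium responders were flagged by adding DMSO-dissolved compounds to dye-loaded cells and reading 480/540 nm fluorescence each second for 3 min; ATP served as positive control.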

[6] = p53 small molecule agonists, cell-based qHTS assay: qHTS cell viability counter screen (AID 1963581); note: nearly all actives have a fitted effect of over 45% in size; note: potency is the fitted concentration of half-maximal effect
Summary of the method: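 Multiplexed with the reporter read, a CellTiter-Glo step (30 min, room temperature) gauges ATP-based viability of HCT-116 p53RE-bla cells after 16 h compound incubation at 37 C.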

[7] = p53 small molecule agonists, cell-based qHTS assay (AID 1963582; active = well fitted activation curve with a large enough effect in the signal ratio in the repeat runs, not every such curve was filed as active; the % refers to the signal ratio)
Summary of the method: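 Beta-lactamase reporter cells (p53RE-bla) treated with compounds for 16 h at 37 C; FRET substrate, 2 h, room temperature; fluorescence intensity.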

[8] = molecular target: 5-hydroxytryptamine receptor 2A (Homo sapiens) (UniProt P28223); experiment: 5-hydroxytryptamine receptor 2A (HTR2A) small molecule antagonists, cell-based qHTS assay (AID 1963586); note: nearly all actives have a fitted effect of over 45% in size
Chain of 5-hydroxytryptamine receptor 2A (Homo sapiens) (P28223 whole entry, looked up): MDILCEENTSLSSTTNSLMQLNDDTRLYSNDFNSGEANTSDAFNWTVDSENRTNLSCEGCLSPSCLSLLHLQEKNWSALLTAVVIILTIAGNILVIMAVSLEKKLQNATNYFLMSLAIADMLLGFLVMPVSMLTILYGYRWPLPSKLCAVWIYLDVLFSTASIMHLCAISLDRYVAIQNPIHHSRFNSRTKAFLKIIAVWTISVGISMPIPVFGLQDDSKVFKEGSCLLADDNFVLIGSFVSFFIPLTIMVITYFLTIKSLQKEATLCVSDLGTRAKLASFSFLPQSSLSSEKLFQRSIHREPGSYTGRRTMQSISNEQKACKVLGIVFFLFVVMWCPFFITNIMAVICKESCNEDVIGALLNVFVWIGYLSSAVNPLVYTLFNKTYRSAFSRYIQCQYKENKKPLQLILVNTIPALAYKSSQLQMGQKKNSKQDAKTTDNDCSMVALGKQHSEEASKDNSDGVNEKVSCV
Summary of the method: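 CHO cells stably expressing human HTR2A were plated for 18 h at 37 C, then loaded with calcium dye for 1 h. Compounds were preincubated 5 min at room temperature before DOI (4 nM solution) was added. Kinetic fluorescence was read for 3 min.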

[9] = molecular target: 5-hydroxytryptamine receptor 2A (Homo sapiens) (UniProt P28223); experiment: 5-hydroxytryptamine receptor 2A (HTR2A) small molecule agonists, cell-based qHTS assay (AID 1963587); note: nearly all actives have a fitted effect of over 30% in size; note: potency is the fitted concentration of half-maximal effect
Summary of the method: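 HTR2A-CHO cells, plated 18 h at 37 C/5% CO2, dye-loaded 1 h at 37 C; compounds in DMSO added by pin tool (agonist mode). Intracellular calcium flux read as kinetic fluorescence on FDSS over 2 min at 1 s intervals.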

[10] = molecular target: Muscarinic acetylcholine receptor M1 (Homo sapiens) (UniProt P11229); experiment: Cholinergic receptor muscarinic 1 (CHRM1) small molecule antagonists, cell-based qHTS assay (AID 1963588); note: nearly all actives have a fitted effect of over 40% in size
Chain of Muscarinic acetylcholine receptor M1 (Homo sapiens) (P11229 whole entry, looked up): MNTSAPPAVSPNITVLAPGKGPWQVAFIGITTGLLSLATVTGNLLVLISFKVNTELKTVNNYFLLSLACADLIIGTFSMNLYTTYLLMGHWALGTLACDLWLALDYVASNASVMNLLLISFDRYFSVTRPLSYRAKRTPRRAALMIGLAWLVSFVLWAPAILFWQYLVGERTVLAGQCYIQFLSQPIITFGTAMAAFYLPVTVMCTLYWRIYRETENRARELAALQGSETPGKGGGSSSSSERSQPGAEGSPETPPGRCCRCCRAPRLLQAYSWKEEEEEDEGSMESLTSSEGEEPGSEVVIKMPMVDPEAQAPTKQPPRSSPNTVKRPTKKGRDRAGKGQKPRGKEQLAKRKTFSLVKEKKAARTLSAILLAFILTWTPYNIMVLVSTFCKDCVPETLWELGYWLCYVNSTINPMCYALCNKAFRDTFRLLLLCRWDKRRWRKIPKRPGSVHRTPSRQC
Summary of the method: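 Compounds were tested at 15 concentrations in three independent runs. Dye-loaded CHRM1-CHO cells were exposed 5 min at room temperature before stimulation by acetylcholine added at 50nM. Intracellular calcium was read kinetically on FDSS for 3 min.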

[11] = cAMP Responsive Elements (CRE) small molecule agonists, cell-based qHTS assay (AID 1963590)
Summary of the method: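 Quantitative HTS for CRE agonists: HEK 293T CRE-bla cells, overnight plating, 3 h compound incubation at 37 C/5% CO2, then 2 h room-temperature LiveBLAzer B/G FRET substrate loading.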

[12] = cAMP Responsive Elements (CRE) small molecule antagonists, cell-based qHTS assay (AID 1963591; active = well fitted inhibition curve with a large enough effect in the signal ratio in the repeat runs, not every such curve was filed as active; the % refers to the signal ratio)
Summary of the method: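 Fluorescence intensity from cleaved LiveBLAzer B/G substrate (2 h, room temperature) quantified CRE-bla activity in HEK 293T cells exposed 3 h to compound with 0.25 uM final NKH477.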

[13] = molecular target: Beta-2 adrenergic receptor (Homo sapiens) (UniProt P07550); experiment: Adrenergic beta2 receptor (ADRB2) small molecule antagonists, cell-based qHTS assay (AID 1963592); note: nearly all actives have a fitted effect of over 50% in size; note: potency is the fitted concentration of half-maximal effect
Chain of Beta-2 adrenergic receptor (Homo sapiens) (P07550 whole entry, looked up): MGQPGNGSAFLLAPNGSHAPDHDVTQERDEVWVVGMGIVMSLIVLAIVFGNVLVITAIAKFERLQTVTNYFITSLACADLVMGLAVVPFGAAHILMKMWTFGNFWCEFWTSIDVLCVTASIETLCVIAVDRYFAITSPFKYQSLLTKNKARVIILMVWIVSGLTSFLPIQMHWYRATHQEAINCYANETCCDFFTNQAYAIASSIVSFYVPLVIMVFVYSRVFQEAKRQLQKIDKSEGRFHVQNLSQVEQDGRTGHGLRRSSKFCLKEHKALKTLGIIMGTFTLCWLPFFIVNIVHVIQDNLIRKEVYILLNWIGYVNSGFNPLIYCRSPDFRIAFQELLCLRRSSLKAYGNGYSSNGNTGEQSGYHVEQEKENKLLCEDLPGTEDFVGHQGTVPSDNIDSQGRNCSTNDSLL
Summary of the method: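 Assay format: CHO-ADRB2 cells, 18-20hr seeding at 37C/5% CO2, then compound plus 1nM isoproterenol agonist mix for 0.5hr RT. Homogeneous time-resolved fluorescence cAMP detection after 1hr, expressed as 665/615 nm ratio.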

[14] = molecular target: Beta-2 adrenergic receptor (Homo sapiens) (UniProt P07550); experiment: Adrenergic beta2 receptor (ADRB2) small molecule agonists, cell-based qHTS assay (AID 1963593);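 note: CHO cells stably overexpressing human ADRB2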
Summary of the method: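 CHO cells stably over-expressing ADRB2 were plated overnight at 37C, then dosed with compounds plus a stimulation mix containing 100uM IBMX and 25uM Ro-20-1724 for 0.5hr at room temperature. cAMP was measured by HTRF competition, 1hr.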

[15] = molecular target: D(2) dopamine receptor (Homo sapiens) (UniProt P14416); experiment: Dopamine D2 receptor (DRD2) small molecule agonists, cell-based qHTS assay (AID 1963594); note: nearly all actives have a fitted effect of over 35% in size
Chain of D(2) dopamine receptor (Homo sapiens) (P14416 whole entry, looked up): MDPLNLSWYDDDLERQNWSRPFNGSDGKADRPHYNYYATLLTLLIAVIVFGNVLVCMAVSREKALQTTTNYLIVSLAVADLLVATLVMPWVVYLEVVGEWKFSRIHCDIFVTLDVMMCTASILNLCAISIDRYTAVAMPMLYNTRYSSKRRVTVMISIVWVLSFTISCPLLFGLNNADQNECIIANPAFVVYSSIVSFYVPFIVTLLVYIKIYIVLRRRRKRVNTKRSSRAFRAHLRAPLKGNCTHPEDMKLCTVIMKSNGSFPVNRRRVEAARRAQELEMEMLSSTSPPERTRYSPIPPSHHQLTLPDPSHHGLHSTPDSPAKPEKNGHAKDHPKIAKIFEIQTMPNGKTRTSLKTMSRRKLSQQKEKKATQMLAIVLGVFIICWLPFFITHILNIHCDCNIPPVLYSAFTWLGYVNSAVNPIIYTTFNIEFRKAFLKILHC
Summary of the method: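 HEK293 cells stably expressing DRD2 were cultured 24 h at 37 C, then given Ro20-1724 (0.1 mM final) and compounds for 10 min at room temperature. NKH477 (200nM) was then added for 30 min. cAMP was read by HTRF.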

[16] = molecular target: D(2) dopamine receptor (Homo sapiens) (UniProt P14416); experiment: Dopamine D2 receptor (DRD2) small molecule antagonists, cell-based qHTS assay (AID 1963595; active = well fitted inhibition curve with a large enough effect in the signal ratio in the repeat runs, with a control signal flat; the % refers to the signal ratio)
Summary of the method: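 In this cell-based antagonist screen, compounds act for 10 min at room temperature before a 30 min challenge with 12 nM quinpirole and 200 nM NKH477. cAMP is quantified by HTRF competition in DRD2-HEK293 cells containing 0.1 mM Ro20-1724.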

[17] = p53 small molecule agonists, cell-based qHTS assay with rat liver microsomes: qHTS cell viability counter screen (AID 1963580); note: nearly all actives have a fitted effect of over 45% in size; note: potency is the fitted concentration of half-maximal effect
Summary of the method: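 Counter screen for cytotoxicity under metabolic activation: rat liver microsomes and NADPH, 0.5 mg/mL final each, added with compounds to p53RE-bla HCT-116 cells; 16 h at 37 C, then ATP luminescence read.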

[18] = molecular target: Muscarinic acetylcholine receptor M1 (Homo sapiens) (UniProt P11229); experiment: Cholinergic receptor muscarinic 1 (CHRM1) small molecule agonists, cell-based qHTS assay (AID 1963589); note: nearly all actives have a fitted effect of over 35% in size; note: potency is the fitted concentration of half-maximal effect
Summary of the method: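 qHTS, 15-point titration, 3 independent runs: compounds pin-transferred onto dye-loaded CHRM1-CHO cells (human M1), calcium fluorescence followed every second to detect agonism.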

[19] = p53 small molecule agonists, cell-based qHTS assay with rat liver microsomes (AID 1963578)
Summary of the method: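 Read-out is beta-lactamase reporter fluorescence (LiveBLAzer, 2 h, room temperature, dark) in p53RE-bla cells treated 16 h at 37 C with compound, rat liver microsomes and NADPH, both 0.5 mg/mL final.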

[20] = p53 small molecule agonists, cell-based qHTS assay with human liver microsomes: qHTS cell viability counter screen (AID 1963579); note: nearly all actives have a fitted effect of over 45% in size
Summary of the method: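 Cells carrying the p53 response-element beta-lactamase reporter are treated for 16 h at 37 C with test compounds in the presence of human liver microsomes and NADPH (both 0.5 mg/mL final); ATP-based CellTiter-Glo luminescence then reports viability.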

SMILES | Potency [1] | Potency [2] | Potency [3] | Potency [4] | Potency [5] | Potency [6] | Potency [7] | Potency [8] | Potency [9] | Potency [10] | Potency [11] | Potency [12] | Potency [13] | Potency [14] | Potency [15] | Potency [16] | Potency [17] | Potency [18] | Potency [19] | Potency [20]
c1csc(SSc2cccs2)c1 | 15.4 µM (active) | 6.11 µM (active) | inactive | inactive | inactive | inactive | inactive | inactive | inactive | inactive | inactive | inactive | inactive | inactive | inactive | inactive |  |  |  | 
Clc1ccc(C(Cn2ccnc2)OCc2ccsc2Cl)c(Cl)c1 (centres undefined) | 8.41 µM (active) | 10.6 µM (active) | inactive | inactive | inactive | inactive |  |  | inactive |  | inactive |  | 29.8 µM (active) |  | inactive | inactive | inactive | inactive |  | 
O=S(=O)(O)c1cc(O)ccc1O | inactive | inactive | inactive | inactive | inactive |  |  | inactive | inactive | inactive | inactive | inactive | inactive |  | inactive | inactive |  | inactive |  | 
O=C1NCCN1CCN1CCC(c2cn(-c3ccc(F)cc3)c3ccc(Cl)cc23)CC1 | 11.9 µM (active) | inactive | inactive | inactive | inactive | inactive |  |  | inactive |  |  |  | inactive |  | inactive |  | inactive | inactive |  | 
CCN(CC)c1ccc2c(c1)Oc1cc(N(CC)CC)ccc1C21OC(=O)c2ccccc21 | 9.44 µM (active) | inactive | 19 µM (active) | 23.9 µM (active) |  |  | inactive | inactive | 21.3 µM (active) | inactive | inactive | inactive |  |  |  | inactive |  | 23.9 µM (active) | inactive | inactive
C[C@H]1[C@H]2CC[C@H]3[C@@H]4CC=C5C[C@@H](N(C)C)CC[C@]5(C)[C@H]4CC[C@]23CN1C | inactive | inactive | inactive | inactive | inactive |  |  | inactive | inactive |  | inactive | inactive | inactive | inactive | inactive | inactive | inactive | inactive |  | 
c1ccc(Sc2ccccc2)cc1 | inactive | 68.6 µM (active) | inactive | inactive | inactive | inactive |  | inactive | inactive | inactive | inactive | inactive | inactive |  | inactive |  |  | inactive |  | 
CCC1(c2cnc[nH]2)Cc2ccccc2C1 | inactive | inactive | inactive | inactive | inactive |  |  |  | inactive | inactive |  |  | inactive |  | inactive | inactive |  | inactive |  | 
O=C(c1ccccc1)c1ccc(O)cc1 | inactive | inactive | inactive | inactive | inactive | inactive |  |  | inactive | inactive |  | inactive | inactive |  | inactive | inactive | inactive | inactive |  | 
O=C(Nc1ccc(Cl)c(Cl)c1)c1cc(Cl)cc(Cl)c1O | 3.44 µM (active) | 27.3 µM (active) | inactive | inactive |  | 4.08 µM (active) |  |  |  |  |  |  |  |  | inactive |  | 40.8 µM (active) |  | inactive | 
CCCCCCCCCCCCCCC[C@H](O)[C@@H](N)CO | inactive | inactive | inactive | inactive |  |  | inactive | inactive | 7.56 µM (active) | inactive | inactive | inactive | inactive |  |  | inactive | inactive | inactive | inactive | inactive
CC1=C(Br)C(=O)C(Br)=C/C1=C(/c1ccccc1S(=O)(=O)O)c1cc(Br)c(O)c(Br)c1C | 18.6 µM (active) | inactive | inactive | inactive | inactive |  |  | inactive | inactive | inactive | inactive |  |  |  |  |  |  | inactive |  | 
CCn1nc(C(=O)O)c(=O)c2cc3c(cc21)OCO3 | inactive | inactive | inactive | inactive | inactive | inactive | inactive | inactive | inactive | inactive |  |  | inactive |  | inactive | inactive |  | inactive |  | 
Nc1cccc(O)c1 | inactive | inactive | inactive | inactive | inactive | inactive |  |  | inactive | inactive | inactive | inactive | inactive | inactive | inactive | inactive |  | inactive |  | 
CN(C)[C@@H]1C(=O)C(C(N)=O)=C(O)[C@@]2(O)C(=O)C3=C(O)c4c(O)cccc4C[C@H]3C[C@@H]12 | inactive | inactive | inactive | inactive | inactive |  | inactive |  | inactive | inactive |  |  | inactive | inactive | inactive | inactive | inactive | inactive |  | 
O=c1[nH][nH]c2ccccc12 | inactive | 62.3 µM (active) | inactive | inactive | inactive |  |  | inactive | inactive | inactive |  | inactive | inactive | inactive | inactive | inactive | inactive | inactive |  | 
